From paper PMC5540273 (PLoS ONE, 2017)

Experiments:
Settings in all cases: concentration: 1 μM, replicates: in singlicate; n = 1
SRPK2 = tested on: SRPK2
SRPK3 = tested on: SRPK3
STK16 = tested on: STK16
STK33 = tested on: STK33
STK35 = tested on: STK35
STK36 = tested on: STK36
STK39 = tested on: STK39
SYK = tested on: SYK
SgK110 = tested on: SgK110
TAK1 = tested on: T1, TAK1
T1 construct: gene MAP3K7
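Note: KINOMEscan kinase panel screen.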

SMILES | %Inh (SRPK2) [%] | %Inh (SRPK3) [%] | %Inh (STK16) [%] | %Inh (STK33) [%] | %Inh (STK35) [%] | %Inh (STK36) [%] | %Inh (STK39) [%] | %Inh (SYK) [%] | %Inh (SgK110) [%] | %Inh (TAK1) [%]
COc1ccc2cc(-c3nc(-c4ccccc4C(C)C)[nH]c3-c3ccncc3)ccc2c1 [SB-660566] | 0 | 0 | 9 | 0 | 38 | 41 | 31 | 10 | 0 | 0
CC(C)c1ccc(O)cc1Nc1ccnc2ccc(C(F)(F)F)cc12 [GW482059] | 0 | 16 | 0 | 19 | 0 | 0 | 0 | 23 | 0 | 0
CC(=O)c1cccc(NC(=O)NC2CCN(c3ccnc(Nc4ccc(F)cc4)n3)C2)c1 (centres unmarked) [GSK1379710] | 28 | 0 | 1 | 6 | 1 | 0 | 25 | 29 | 0 | 0
Cn1cncc1C(=O)NC1CCN(c2ccnc(Nc3ccc(F)cc3)n2)C1 (centres unmarked) [GSK1379717] | 0 | 0 | 17 | 0 | 0 | 0 | 0 | 5 | 6 | 0
CNCc1ccc2nc(NC(=O)c3ccc(C(C)(C)C)cc3)cn2c1 | 5 | 0 | 0 | 1 | 0 | 11 | 42 | 2 | 9 | 20
